Laboratory results as given in PubChem BioAssay AID1159580 (chemical genetic matrix, 2015).
Values joined by “and” are separate entries in the source; they are usually repeats but may differ in a detail not shown here. Identical values can stand only once. The campaign covered roughly 5,500 compounds. About 2,000 (36%) were called active. About 18% were inconclusive and are not listed. No stated cut-off is given here; in the data, active means normalized growth mostly below about 0.91 (no sharp cut-off); inconclusive means no clear call, values can overlap the other calls; inactive means mostly above about 0.92. The list shows a part of the results.

Test: chemical genetic growth profiling, strain panel (AID 1159580);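 further: tested at 20 µM; growth read once vehicle control cultures reached saturation at 30 °C; 1 = growth at the plate median or of vehicle wells; lower values mean less growth of the strain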
Settings: S. cerevisiae deletion strains, growth OD

Measured: normalized growth

CN(C)CCN(Cc1ccccc1)c1ccccn1
inactive: locus YAL013W, strain DEP1, active compounds read low 0.988 | locus YAL021C, strain ccr4, active compounds read low 1.01 | locus YAL026C, strain drs2, active compounds read low 1.01 | locus YAL030W, strain snc1, active compounds read low 1.02 | locus YBL061C, strain skt5, active compounds read low 1.01 | locus YBR009C, strain hhf1, active compounds read low 0.963 | locus YBR021W, strain FUR4, active compounds read low 0.99 | locus YBR023C, strain chs3, active compounds read low 1.01 | locus YBR171W, strain sec66, active compounds read low 1.02 | locus YBR229C, strain ROT2, active compounds read low 1.01 | locus YBR231C, strain swc5, active compounds read low 1.02 | locus YBR279W, strain paf1, active compounds read low 1.01 | locus YCL011C, strain gbp2, active compounds read low 1 | locus YCL016C, strain dcc1, active compounds read low 0.997 | locus YCL029C, strain bik1, active compounds read low 0.972 | locus YCL061C, strain MRC1, active compounds read low 1.03 | locus YCL069W, strain vba3, active compounds read low 1.01 | locus YCR088W, strain abp1, active compounds read low 0.997 | locus YDL005C, strain med2, active compounds read low 1.01 | locus YDL035C, strain GPR1, active compounds read low 1.01 | locus YDL040C, strain nat1, active compounds read low 1.02 | locus YDL074C, strain BRE1, active compounds read low 1.02 | locus YDL101C, strain DUN1, active compounds read low 0.987 | locus YDL134C, strain PPH21, active compounds read low 1 | locus YDL185W, strain tfp1, active compounds read low 0.946 | locus YDL192W, strain arf1, active compounds read low 0.98 | locus YDR001C, strain nth1, active compounds read low 1.01 | locus YDR069C, strain doa4, active compounds read low 1.03 | locus YDR101C, strain arx1, active compounds read low 0.988 | locus YDR137W, strain rgp1, active compounds read low 1.01 | locus YDR150W, strain NUM1, active compounds read low 0.981 | locus YDR159W, strain sac3, active compounds read low 0.981 | locus YDR162C, strain NBP2, active compounds read low 0.989 | locus YDR195W, strain ref2 1.02 | locus YDR297W, strain sur2, active compounds read low 1.02 | locus YDR318W, strain mcm21, active compounds read low 1.01 | locus YDR334W, strain swr1, active compounds read low 1.01 | locus YDR335W, strain msn5, active compounds read low 1.02 | locus YDR388W, active compounds read low 1 | locus YDR392W, strain spt3, active compounds read low 0.999 | locus YDR502C, strain sam2, active compounds read low 1.02 | locus YEL003W, strain gim4, active compounds read low 1.02 | locus YEL037C, strain rad23, active compounds read low 1.02 | locus YEL061C, strain CIN8 (second series), active compounds read low 1.02 | locus YEL061C, strain CIN8, active compounds read low 0.992 | locus YER015W, strain faa2, active compounds read low 1.01 | locus YER016W, strain bim1, active compounds read low 0.964 | locus YER110C, active compounds read low 0.973 | locus YER111C, strain swi4, active compounds read low 1.02 | locus YER155C, strain BEM2 (second series), active compounds read low 1.05 | locus YER155C, strain BEM2, active compounds read low 1 | locus YER167W, strain BCK2, active compounds read low 0.996 | locus YFR010W, strain ubp6, active compounds read low 1.03 | locus YGL078C, strain dbp3, active compounds read low 0.991 | locus YGL086W, strain mad1, active compounds read low 0.992 | locus YGL167C, strain pmr1, active compounds read low 1.01 | locus YGL173C, strain kem1, active compounds read low 1.03 | locus YGL227W, strain vid30, active compounds read low 1.01 | locus YGL240W, strain doc1, active compounds read low 1.04 | locus YGL248W, strain PDE1, active compounds read low 1.01 | locus YGL253W, strain hxk2, active compounds read low 1 | locus YGR078C, strain PAC10, active compounds read low 0.988 | locus YGR135W, strain pre9, active compounds read low 1.01 | locus YGR229C, strain SMI1, active compounds read low 1 | locus YGR252W, strain gcn5, active compounds read low 1.14 | locus YHR013C, strain ard1, active compounds read low 0.984 | locus YHR027C, strain rpn1, active compounds read low 1 | locus YHR030C, strain SLT2, active compounds read low 0.968 and 0.97 | locus YHR079C, strain IRE1 (second series), active compounds read low 0.999 | locus YHR079C, strain IRE1, active compounds read low 0.953 | locus YHR094C, strain hxt1, active compounds read low 0.967 | locus YHR129C, strain ARP1, active compounds read low 0.994 | locus YHR142W, strain chs7, active compounds read low 1.01 | locus YHR200W, strain rpn10, active compounds read low 1 | locus YIL066C, strain RNR3, active compounds read low 1 | locus YIL073C, strain SPO22, active compounds read low 0.928 | locus YIL125W, strain kgd1, active compounds read low 0.976 | locus YIR030C, strain dcg1, active compounds read low 0.994 | locus YJL092W, strain hpr5, active compounds read low 1.03 | locus YJL095W, strain BCK1 (second series), active compounds read low 1.01 | locus YJL095W, strain BCK1, active compounds read low 0.96 and 0.975 | locus YJL115W, strain asf1, active compounds read low 1.02 | locus YJL129C, strain trk1, active compounds read low 1.02 | locus YJL134W, strain LCB3, active compounds read low 0.998 | locus YJL154C, strain vps35, active compounds read low 1.01 | locus YJL164C, strain tpk1, active compounds read low 1 | locus YJL166W, strain qcr8, active compounds read low 1.04 | locus YJL168C, strain set2, active compounds read low 0.982 | locus YJL187C, strain SWE1 (second series), active compounds read low 0.985 | locus YJR043C, strain POL32, active compounds read low 1.01 | locus YJR066W, strain TOR1, active compounds read low 0.947
